Test results as given in the supplement of paper PMC6555819.

Columns and labels:
Experiment in all cases: PBM binding z-score (relative to random genomic background probes); higher = stronger binding; sequences stand for … in GC…GCGATTGACAGCGTAGAATGAAGG
[1] = test system: RARb homodimer (NR concentration 270 nM)
How it was run: (§1)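 Scanned fluorescence from custom Agilent 4×180K protein-binding microarrays was regression-normalized. Binding z-scores use random background probes as reference. Ligand-free nuclear receptor dimers were incubated on the arrays for 1 h and detected with antibodies against each partner (one per run).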

[2] = test system: RARg:RXRa (NR concentration 270 nM, RXRa partner concentration 90 nM)
How it was run: as §1

[3] = test system: RARg homodimer (NR concentration 270 nM)
How it was run: as §1

[4] = test system: RXRa DBDmut IVT, anti-RXR (DBD mutation: RXRa K156A/R161A, NR concentration 90 nM)
How it was run: as §1

[5] = test system: RXRa homodimer (NR concentration 180 nM)
How it was run: as §1

[6] = test system: THRa:RXRa (NR concentration 90 nM, RXRa partner concentration 90 nM)
How it was run: as §1

[7] = test system: THRa homodimer (NR concentration 90 nM)
How it was run: as §1

[8] = test system: VDR homodimer (NR concentration 270 nM)
How it was run: as §1

Row | Sequence | PBM binding z-score [1] | PBM binding z-score [2] | PBM binding z-score [3] | PBM binding z-score [4] | PBM binding z-score [5] | PBM binding z-score [6] | PBM binding z-score [7] | PBM binding z-score [8]
1 | ATTGAAAGGTCGTGAGGTGAGTATACAGAAAGGC | 3.49 | 4.76 | 4.06 | 1.2 | 5.39 | 3.77 | 1.94 | 1.4
2 | GATACAGGGTCCGCTAGAGGCCAGAGTATGGAAA | 0.0694 | 0.628 | 0.211 | -0.114 | -0.246 | 0.0317 | -1.09 | -0.148
3 | GCAGACATGTGAAACGCAGGTAACTCAGGGTGGC | -0.931 | -0.194 | -0.391 | -0.691 | -0.0899 | 0.4 | -0.871 | -1.27
4 | GCATATAGGTAATACAAGGTGATAGTCCGATTGT | -0.0222 | 0.537 | 0.59 | 0.172 | 0.526 | 3.48 | 0.413 | -0.123
5 | ATCGAAAGGGCGACGAGGTGAGTATACACCGTTT | 1 | 1.16 | 1.28 | -0.425 | 0.969 | 1.99 | 0.542 | 0.597
6 | CCTACTGGGCCATCAGGTCATTGATATCAACGTT | 2.73 | 2.15 | 2.21 | 0.377 | 1.17 | 3.14 | 3.21 | 1.66
7 | TCTTGTAGATAAATAGAGGTTAAGAAAGTGCGCT | 1.11 | 0.845 | 0.418 | 1.3 | 1.46 | 1.54 | -0.012 | 0.923
8 | TCTAGTTGGTCACGGAGGTCACACAAGACGGGTA | 4.03 | 4.88 | 4.81 | 1.22 | 4.67 | 3.75 | 2.37 | 3.03
9 | CCTAGCAGGCCAGGATCACTCAAGCATTTCGCTT | -0.596 | -0.33 | -0.385 | -0.0229 | -0.232 | -0.455 | -0.257 | -0.251
10 | CGAACTAGGTCAGAACAGGAAAGTGAAGGATGAT | 1.61 | 2.35 | 2.9 | 0.506 | 1.07 | 1.29 | 0.124 | -0.115
11 | TCTTGTAGATCAATAGAGGATAAGAAAGTGCGCT | -0.566 | 0.208 | 0.365 | 0.919 | 0.16 | 1.5 | -0.588 | 0.0606
12 | TCTATTAGTTGATTAGGGCAAACGAAACAGCGGA | 0.43 | 0.388 | 0.663 | 0.888 | 0.631 | 0.515 | 0.119 | 0.435
13 | CCTAGTGGGCCATTCAGAGGTCATTGATCATATG | 3.74 | 4.53 | 3.07 | 0.957 | 3.76 | 3.08 | 1.34 | 3.53
14 | TCATATAGGTAAACAGGTGAATGTCCGTAAGTTA | 0.605 | 0.347 | 0.272 | 1.27 | 1.03 | 0.567 | 0.511 | 0.283
15 | ACTAGCAGGCCAAGGGTCTCTCAAGATTAGTCCG | -0.0592 | -0.0301 | 0.272 | -0.533 | 0.0173 | -0.234 | -0.93 | -0.872
16 | TCTATTACTTGAAGGGCAACCGACGAGTCCGTTT | 1.51 | 0.815 | 0.75 | 1.72 | 0.98 | 0.289 | 0.362 | 1.46
17 | CCGACTGTGGCATAAGGTTACCATAAGCCAGCCC | 1.24 | 0.6 | 0.353 | 0.486 | 0.923 | 2.37 | 1.7 | -0.189
18 | CTCGAAATGTCGGTTGAGGTGAGTATACGGATAA | 0.344 | 0.0589 | 0.341 | 0.0185 | 0.114 | 3.31 | 1.36 | 0.263
19 | CCGACAGGGGCAAAGGTTACCATACTCAGTACGA | 2.32 | 3.95 | 2.17 | 1.26 | 5.03 | 2.17 | -0.142 | 0.724
20 | TCGAGCAGGTTACCAATGGGGCATTCAGCTTTCT | 0.557 | 1.36 | 0.389 | -0.436 | 0.616 | 0.235 | -0.786 | -0.843
21 | TCTTGTGGATCAAGCAGGTTAAGAAAGCCTGAGT | 0.266 | -0.132 | -0.515 | 0.604 | 0.211 | 0.309 | -0.303 | 0.15
22 | AGAACGAGGGCACGCTTAGTTGATAGCAGAGTAG | 1.38 | 1.76 | 2.33 | 2.1 | 1.42 | 1.94 | 0.257 | 0.561
23 | GCTAGTTGGACAGTAAAAGGTCACACACCGGTCG | 5.22 | 4.89 | 4.27 | 0.31 | 4.94 | 3.55 | 1.71 | 1.59
24 | GCTAGCAGGCCATTTGAGTCACTCAATGACGGGC | -0.381 | -0.0759 | 0.0765 | -0.0136 | -0.11 | 0.249 | -1.02 | -0.525
25 | GCGATTGGGGCATCAGCAGGTTACCATAACTTAA | 0.917 | 0.779 | 0.543 | 0.393 | 0.323 | 1.03 | 0.429 | -0.374
26 | TAGCCTAGGTCTTTCAGGGGCCAGTATAGAAAGC | 0.423 | 0.873 | 0.295 | -0.58 | -0.286 | 0.663 | -0.603 | -0.407
27 | ATATGTAGGTTATCGGGTCATTCAATTTGCGCAT | 3.35 | 3.52 | 2.68 | 1.57 | 3.4 | 3.59 | 2.86 | 2.76
28 | ATCTCTAGTTAACAAGTTCAGTGAAAGAGAGGAC | 1.64 | 1.07 | 1.06 | 1.03 | 0.676 | 1.12 | 0.867 | 2.76
29 | TCTCGGAGGGCACGAAGGTCAGAGCTTTCCAGAG | 3.94 | 4.11 | 3.97 | 0.77 | 2.79 | 2.63 | -0.228 | 1.81
